Reference: PubChem BioAssay (Tox21)
Unmarked numbers belong to inactive results. Records with an inconclusive call do not appear. A call without a number means that no potency is given here. Active and inactive are the calls of the source. Unless noted, the call rests on the fitted dose curve; in most records, active means well fitted curve in the direction sought with a large enough effect in the repeat runs; inconclusive means weak or mixed curves; inactive means no such curve, though single readings can be large; an effect the other way counts as inactive or inconclusive.

What was measured:
[1] = biological target: Thyrotropin receptor (Homo sapiens) (UniProt P16473); assay: qHTS assay to identify small molecule agonists of the thyroid stimulating hormone receptor (TSHR) signaling pathway (AID 1224843; calls by dose curve; further: nearly all actives have a fitted effect of over 45% in size)
Procedure, shortened: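 Cell line HEK293 with TSHR; density 800/well. Exposure 30 min RT. Readout HTRF cAMP (cAMP-d2/anti-cAMP-cryptate), 1 h RT before reading.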

[2] = qHTS assay to identify small molecule agonists of the hypoxia (HIF-1) signaling pathway - cell viability counter screen (AID 1224844; calls by dose curve; further: nearly all actives have a fitted effect of over 50% in size; further: potency means the concentration at half of the fitted maximal effect)
Procedure, shortened: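 ME-180 HRE-bla cells, 2,000/well, 0.5% dialyzed FBS; 5 hr settle, 17 hr compound at 37C/5% CO2; CCF4-AM reporter read first, then CellTiter-Glo luminescence after 30 min RT.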

[3] = qHTS assay to identify small molecule agonists of H2AX (AID 1224845; active means well fitted activation curve with a large enough effect in the signal ratio in the repeat runs, not every such curve was filed as active; the % refers to the signal ratio)
Procedure, shortened: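 Wild-type CHO-K1 cells plated overnight, then exposed 3 hr at 37C to compounds at 15 concentrations (0.76% DMSO). Lysed, then HTRF anti-pH2AX(S139)-cryptate/anti-H2AX-d2 detection after 24 hr at room temperature; emissions 665 and 620 nm.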

[4] = qHTS assay to identify small molecule agonists of the hypoxia (HIF-1) signaling pathway (AID 1224846; active means well fitted activation curve with a large enough effect in the signal ratio in the repeat runs, not every such curve was filed as active; the % refers to the signal ratio)
Procedure, shortened: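 Cell line: CellSensor HRE-bla ME-180; 2,000 cells/well; 0.5% dialyzed FBS; 5 h preincubation; DMSO compound pin transfer; 17 h, 37C, 5% CO2; CCF4-AM added; bla FRET signal scored for activation.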

[5] = qHTS assay to identify small molecule agonists of H2AX - cell viability counter screen (AID 1224847; calls by dose curve; further: top concentration of the series differs between compounds; nearly all actives have a fitted effect of over 30% in size)
Procedure, shortened: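 Read-out: CellTiter-Glo luminescence, 30 min RT. Cells: wild-type CHO-K1, 1000/well, 10% FBS, plated overnight at 37C. Treatment: 15 concentrations, 3 hr, 37C, 0.76% DMSO.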

[6] = qHTS RealTime-Glo MT Cell Viability Assay in HepG2 cells - 24 hour (AID 1224867); further: nearly all actives have a fitted effect of over 50% in size; further: potency means the concentration at half of the fitted maximal effect
Procedure, shortened: (§1)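 Cell number in HepG2 cultures estimated from NanoLuc luminescence generated by metabolic reduction of a prosubstrate by living cells. The homogeneous, nonlytic format allowed repeated reads at 0, 8, 16, 24, 32 and 40 h of compound exposure.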

[7] = qHTS RealTime-Glo MT Cell Viability Assay in HEK293 cells - 32 hour (AID 1224868); further: nearly all actives have a fitted effect of over 50% in size; further: potency means the concentration at half of the fitted maximal effect
Procedure, shortened: (§2)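 Homogeneous bioluminescent viability format in HEK293 cells (600 cells/well). Following 5 h at 37 C/5% CO2, 23 nL compound was pintooled; the signal was measured repeatedly during 40 h incubation.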

[8] = A CellTox Green Cytotoxicity Assay to monitor cytotoxicity in HEK293 cells - 0 hour (AID 1224869); further: nearly all actives have a fitted effect of over 50% in size
Procedure, shortened: (§3)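 Nonlytic real-time cytotoxicity: HEK293 + CellTox Green reagent plated, 5 h preincubation, pintool compound addition (23 nL in DMSO), 37 C for 40 h, fluorescence measured at successive time points.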

[9] = qHTS RealTime-Glo MT Cell Viability Assay in HepG2 cells - 40 hour (AID 1224870); further: nearly all actives have a fitted effect of over 50% in size; further: potency means the concentration at half of the fitted maximal effect
Procedure, shortened: (§4)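 HepG2 cells mixed with RealTime-Glo MT reagents (NanoLuc plus cell-permeant prosubstrate) were seeded at 600 cells/well, incubated 5 h at 37 C/5% CO2, then pinned with compounds in DMSO; nonlytic luminescence tracked viability during 40 h treatment.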

[10] = qHTS RealTime-Glo MT Cell Viability Assay in HEK293 cells - 16 hour (AID 1224872)
Procedure, shortened: as §2

[11] = qHTS RealTime-Glo MT Cell Viability Assay in HepG2 cells - 8 hour (AID 1224873); further: nearly all actives have a fitted effect of over 55% in size
Procedure, shortened: as §4

[12] = qHTS RealTime-Glo MT Cell Viability Assay in HEK293 cells - 40 hour (AID 1224874); conditions: RealTime-Glo luminescence; max response: stronger effect = lower value; further: nearly all actives have a fitted effect of over 50% in size; further: potency means the concentration at half of the fitted maximal effect
Procedure, shortened: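 Cells were seeded together with NanoLuc luciferase and a prosubstrate that viable cells reduce to a luciferase substrate. After a 5 h incubation at 37 C/5% CO2, compounds were added and luminescence was measured repeatedly during 40 h of treatment.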

[13] = A CellTox Green Cytotoxicity Assay to monitor cytotoxicity in HEK293 cells - 24 hour (AID 1224875); further: nearly all actives have a fitted effect of over 45% in size
Procedure, shortened: as §3

[14] = A CellTox Green Cytotoxicity Assay to monitor cytotoxicity in HepG2 cells - 16 hour (AID 1224876); further: nearly all actives have a fitted effect of over 45% in size; further: potency means the concentration at half of the fitted maximal effect
Procedure, shortened: (§5)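 Read-out is fluorescence of a cyanine dye excluded from live cells that stains DNA of dead HepG2 cells, with signal proportional to cytotoxicity. Plates were read at 0, 8, 16, 24, 32 and 40 h after compound addition.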

[15] = qHTS RealTime-Glo MT Cell Viability Assay in HepG2 cells - 32 hour (AID 1224877); further: nearly all actives have a fitted effect of over 55% in size; further: potency means the concentration at half of the fitted maximal effect
Procedure, shortened: as §1

[16] = A CellTox Green Cytotoxicity Assay to monitor cytotoxicity in HepG2 cells - 24 hour (AID 1224878); further: nearly all actives have a fitted effect of over 45% in size; further: potency means the concentration at half of the fitted maximal effect
Procedure, shortened: as §5

[17] = A CellTox Green Cytotoxicity Assay to monitor cytotoxicity in HepG2 cells - 40 hour (AID 1224879); further: nearly all actives have a fitted effect of over 40% in size; further: potency means the concentration at half of the fitted maximal effect
Procedure, shortened: as §5

[18] = A CellTox Green Cytotoxicity Assay to monitor cytotoxicity in HEK293 cells - 40 hour (AID 1224871); further: nearly all actives have a fitted effect of over 45% in size; further: potency means the concentration at half of the fitted maximal effect
Procedure, shortened: as §3

[19] = qHTS assay to identify small molecule antagonists of the estrogen related receptor (ERR) signaling pathway from Tox21 library (AID 1224848); further: nearly all actives have a fitted effect of over 50% in size; further: potency means the concentration at half of the fitted maximal effect
Procedure, shortened: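 Screening used an ERR reporter line supplied by NTP, exposed for 18 h at 37 C to library compounds delivered in DMSO. Signal was luciferase luminescence developed with ONE-Glo at room temperature for 30 min.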

[20] = qHTS assay to identify small molecule agonists of the estrogen related receptor (ERR) signaling pathway from Tox21 library (AID 1224849; calls by dose curve; further: nearly all actives have a fitted effect of over 15% in size); conditions: ERR reporter cell line, ONE-Glo luciferase, 18 h; at 92.4 µM (top of the series) unless noted
Procedure, shortened: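 ERR cells, 6 h pre-incubation 37 C/5% CO2; cpd in DMSO pinned; 18 h 37 C; ONE-Glo added, 30 min RT; luminescence read. Agonist mode, qHTS.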

Thyrotropin receptor (Homo sapiens), sequence (P16473 whole entry, looked up): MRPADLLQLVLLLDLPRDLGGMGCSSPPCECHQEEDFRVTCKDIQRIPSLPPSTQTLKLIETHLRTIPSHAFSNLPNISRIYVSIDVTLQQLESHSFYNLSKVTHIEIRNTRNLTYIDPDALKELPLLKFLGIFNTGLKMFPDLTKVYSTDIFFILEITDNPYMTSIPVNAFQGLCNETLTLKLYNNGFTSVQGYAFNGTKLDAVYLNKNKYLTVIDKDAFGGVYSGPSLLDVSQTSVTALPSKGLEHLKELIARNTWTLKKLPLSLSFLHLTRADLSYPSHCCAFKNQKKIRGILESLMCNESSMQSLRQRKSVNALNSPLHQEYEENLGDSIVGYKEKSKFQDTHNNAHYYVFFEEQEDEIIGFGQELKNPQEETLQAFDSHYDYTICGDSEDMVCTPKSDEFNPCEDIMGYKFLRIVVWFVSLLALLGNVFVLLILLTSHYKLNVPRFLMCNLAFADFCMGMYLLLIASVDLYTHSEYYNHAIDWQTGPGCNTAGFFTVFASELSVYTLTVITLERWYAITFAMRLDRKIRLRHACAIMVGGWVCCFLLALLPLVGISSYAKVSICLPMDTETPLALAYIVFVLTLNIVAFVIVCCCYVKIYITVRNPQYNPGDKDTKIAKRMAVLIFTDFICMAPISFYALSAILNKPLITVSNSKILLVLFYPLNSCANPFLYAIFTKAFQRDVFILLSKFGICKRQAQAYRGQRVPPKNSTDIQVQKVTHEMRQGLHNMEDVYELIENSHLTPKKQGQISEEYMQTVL

CC1(C)O[C@@H]2C[C@H]3[C@@H]4C[C@H](F)C5=CC(=O)C=C[C@]5(C)[C@H]4[C@@H](O)C[C@]3(C)[C@]2(C(=O)CO)O1
Potency [1]: inactive | Potency [2]: inactive | Potency [3]: inactive | outcome [4]: inactive | Potency [5]: inactive | Potency [6]: inactive | Potency [7]: inactive | Potency [8]: inactive | Potency [9]: inactive | Potency [10]: inactive | Potency [11]: inactive | max response [12]: -1.56% | Potency [13]: inactive | Potency [14]: inactive | Potency [15]: inactive | Potency [16]: inactive | Potency [17]: inactive

O=c1[nH]ncc2ccccc12
Potency [1]: inactive | Potency [2]: inactive | Potency [3]: inactive | outcome [4]: inactive | Potency [5]: inactive | Potency [6]: inactive | Potency [7]: inactive | Potency [8]: inactive | Potency [9]: inactive | Potency [18]: inactive | Potency [10]: inactive | Potency [11]: inactive | Potency [13]: inactive | Potency [14]: inactive | Potency [15]: inactive | Potency [16]: inactive | Potency [17]: inactive

CN1CC(=O)N2[C@H](c3ccc4c(c3)OCO4)c3[nH]c4ccccc4c3C[C@@H]2C1=O
Potency [1]: inactive | Potency [2]: inactive | Potency [3]: inactive | outcome [4]: inactive | Potency [5]: inactive | Potency [6]: inactive | Potency [7]: inactive | Potency [8]: inactive | Potency [9]: inactive | Potency [18]: inactive | Potency [10]: inactive | Potency [11]: inactive | max response [12]: -16.3% | Potency [13]: inactive | Potency [14]: inactive | Potency [15]: inactive | Potency [16]: inactive | Potency [17]: inactive

CCC1CO1 (stereo not given)
Potency [1]: inactive | Potency [2]: inactive | Potency [3]: inactive | outcome [4]: inactive | Potency [5]: inactive | Potency [6]: inactive | Potency [7]: inactive | Potency [8]: inactive | Potency [9]: inactive | Potency [18]: inactive | Potency [10]: inactive | Potency [11]: inactive | max response [12]: 4.39% | Potency [13]: inactive | Potency [14]: inactive | Potency [15]: inactive | Potency [16]: inactive | Potency [17]: inactive

CC(C)C[C@H](NC(=O)[C@H](CCc1ccccc1)NC(=O)CN1CCOCC1)C(=O)N[C@@H](Cc1ccccc1)C(=O)N[C@@H](CC(C)C)C(=O)[C@@]1(C)CO1
Potency [1]: inactive | Potency [2]: 213 nM (active) | Potency [3]: inactive | outcome [4]: inactive | Potency [5]: inactive | Potency [19]: 59.6 nM (active) | activity change, positive = activation [20]: -67.1% [at 42.5 µM] | Potency [6]: 67.4 nM (active) | Potency [7]: 37.9 nM (active) | Potency [8]: inactive | Potency [9]: 23.9 nM (active) | Potency [18]: 75.6 nM (active) | Potency [11]: inactive | Potency [12]: 26.8 nM (active) | Potency [13]: inactive | Potency [14]: 10.7 µM (active) | Potency [15]: 26.8 nM (active) | Potency [16]: 268 nM (active) | Potency [17]: 16.9 nM (active)

C[C@]1(Cn2ccnn2)[C@H](C(=O)O)N2C(=O)C[C@H]2S1(=O)=O
Potency [1]: inactive | Potency [2]: inactive | Potency [3]: inactive | outcome [4]: inactive | Potency [5]: inactive | Potency [7]: inactive | Potency [8]: inactive | Potency [9]: inactive | Potency [18]: inactive | Potency [10]: inactive | Potency [11]: inactive | max response [12]: 2.48% | Potency [13]: inactive | Potency [14]: inactive | Potency [16]: inactive | Potency [17]: inactive

CC(=O)OCC(=O)NCCCOc1cccc(CN2CCCCC2)c1
Potency [1]: inactive | Potency [2]: inactive | Potency [3]: inactive | outcome [4]: inactive | Potency [5]: inactive | Potency [19]: inactive | activity change, positive = activation [20]: 4.2% [at 42.5 µM] | Potency [6]: inactive | Potency [7]: inactive | Potency [8]: inactive | Potency [9]: inactive | Potency [18]: inactive | Potency [10]: inactive | Potency [11]: inactive | max response [12]: 1.71% | Potency [13]: inactive | Potency [14]: inactive | Potency [15]: inactive | Potency [16]: inactive | Potency [17]: inactive
